In general, inhibition refers to the relative decrease from the control value, in per cent.

Four compounds from PubChem BioAssay can be followed below.

The nature of assay [1]: Wnt pathway potentiators raising nuclear beta-catenin – imaging, WNT3A-conditioned medium, mouse C2C12, NPC library, primary screen (AID 1117326; in the data active = nuclear beta-catenin stimulation mostly above about 4.2%, no sharp cut-off; inactive = mostly below about 10%). To be noted: stronger effect = higher value.
A short description of assay [2]: stimulators of insulin release from INS-1E, primary screen, cell-based, 5 mM glucose, NPC library (AID 1117329;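 active = compound raises insulin release from rat beta cells at 5 mM glucose, no numeric limit stated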). The note with it: rat INS-1E insulin secretion, at 10 µM, stronger effect = higher value.
Assay [3] is described as follows: growth inhibition of GSK3B-pretreated HCT116 cells – cell-based, CellTiter-Glo, 0.2 to 20 µM (AID 1117336;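 active = compounds lowering colon cancer cell viability after pretreatment blocking the GSK3B kinase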). To be noted: HCT116 viability after GSK3B inhibitor, at 20 µM, stronger effect = higher value. (ATP-based viability assays read luminescence as a measure of living cells.)
Assay [4] in a line: inhibition of endothelial tube formation, primary screen, imaging, VEGF stimulated, CD31 staining, tube area, NPC library (AID 1117340;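 active = compound that reduces growth-factor-driven endothelial tube area in a mixed cell culture, no cutoff stated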). To be noted: VEGF-stimulated ADSC/ECFC co-culture, at 10 µM, stronger effect = higher value.
The nature of assay [5]: GLP1 release stimulators, primary, NCI-H716, NPC library (AID 1117341;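 active = compound raises GLP1 secretion from the human gut endocrine cells, with no numeric limit stated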). To be noted: NCI-H716 cells, at 10 µM, stronger effect = higher value.
Assay [6] is described as follows: HCT116 colon cancer cell growth inhibition, primary screen, CellTiter-Glo luminescence, NPC library (AID 1117342;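 active = compounds that lower survival of HCT116 colon cancer cells in the luminescence readout, no numeric limit stated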). The note with it: at 20 µM (top of the series).
The nature of assay [7]: reduced SW480 viability measured with CellTiter-Glo, NPC library, primary (AID 1117343;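 active = compounds that lower viability of the colon cancer cells in the luminescence readout, with no numeric limit stated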). The note with it: CellTiter-Glo luminescence; at 20 µM (top of the series).
The nature of assay [8]: NPC library primary testing for decreased DLD-1 cell viability via CellTiter-Glo (AID 1117346;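 active = compounds that lower survival of DLD-1 colon cancer cells in the luminescence readout, no cutoff given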). To be noted: DLD-1 viability, CellTiter-Glo luminescence; at 20 µM (top of the series).
In assay [9] the target is ATP-dependent translocase ABCB1 (Homo sapiens) (UniProt P08183). Description: P-glycoprotein substrate transport blockade – cell-based (AID 377; in the data active = fluorescence slope change above about 50%). The note with it: MDR1-expressing cells, fluorescent substrate accumulation slope; stronger effect = higher value; concentration not given here.
A short description of assay [10]: blockers of polyQ-driven CASP3 activation – cell-based (AID 1583). To be noted: polyglutamine-induced caspase-3 activation, cell assay; stronger effect = higher value;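 tested at 10 µM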.
Assay [11] in a line: yeast 75Q aggregation reduction – 75Q-TubU reporter (AID 1593). The note with it: Yeast 75Q polyglutamine aggregation reporter.
Assay [12] is described as follows: blockers of cytochrome c efflux from mitochondria – biochemical, purified mitochondria (AID 1603).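 Note: mouse liver mitochondria challenged with calcium chloride; signal normalized to the plate average as 100%.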 To be noted: stronger effect = lower value.
A short description of assay [13]: polyglutamine aggregate formation blockers (AID 1604). The note with it: polyglutamine-induced protein aggregation inhibition assay; stronger effect = higher value; tested at 2.5 µM.
The nature of assay [14]: glutamate transport activators, MN-1 cells, MN-1 cell line (AID 1612).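 Note: tested at 1 µM final; 0% = mean of DMSO vehicle wells on each plate; positive means more glutamate uptake than control and negative means less.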 The note with it: MN-1 motor neuron cells, stronger effect = higher value.
Assay [15] in a line: 75Q-TubH aggregate inhibition, S. cerevisiae, yeast (AID 1616). To be noted: S. cerevisiae 75Q-TubH polyglutamine aggregation suppression; stronger effect = higher value.
Assay [16] is described as follows: compounds altering viability of human ES cells (AID 493140; call rule not given here;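 note: cells exposed to compounds for four days before counting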). The note with it: human embryonic stem cell survival screen; stronger effect = higher value.
The nature of assay [17]: signal quenchers or enhancers, Cy5 substrate/SSB – biochemical, NIH Clinical Collection, E. coli SSB, artefact control for HCV NS3 helicase inhibitor project (AID 743268; call rule not given here). To be noted: Cy5-oligo bound E. coli SSB, fluorescence interference.
Assay [18] deals with Hepatitis C virus NS3 helicase. Description: blockers of NS3h binding to DNA – biochemical, fluorescence polarization, NIH Clinical Collection, primary screen (AID 743270; call rule not given here). To be noted: NS3 helicase binding to Cy5-dT15 DNA, stronger effect = higher value, concentration not given here. (Fluorescence polarisation rises when a labelled molecule tumbles more slowly, as on binding a larger partner.)

Assay [19] deals with Single-stranded DNA-binding protein (Escherichia coli (strain K12)) (UniProt P0AGE0). The assay can be described thus: SSB-ssDNA binding inhibitors – biochemical, fluorescence polarization, NIH Clinical Collection, counter-screen for HCV NS3 helicase inhibitor project (AID 743271; in the data active = inhibition above about 28%). To be noted: E. coli SSB-DNA binding, stronger effect = higher value, concentration not given here.
A short description of assay [20]: compounds distorting NS3 helicase fluorescence signal – biochemical, NIH Clinical Collection, artefact control for HCV NS3 helicase inhibitor project (AID 743272; call rule not given here;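 note: HCV NS3 helicase with a Cy5 labelled single stranded DNA probe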). To be noted: fluorescence interference counterscreen, HCV NS3 helicase assay; stronger effect = lower value. A general note: Counterscreens check selectivity or assay interference.
Assay [21] deals with 6-phosphogluconate dehydrogenase, decarboxylating (Homo sapiens) (UniProt P52209). Description: inhibition of human phosphogluconate dehydrogenase – biochemical, recombinant enzyme, NADPH absorbance, primary screen (AID 1159550;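 active = at least 20% inhibition of 6-phosphogluconate dehydrogenase activity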). The note with it: recombinant 6PGD, NADPH absorbance 341 nm; at 10 µM; stronger effect = higher value.
Assay [22] is described as follows: modulation of C. elegans fzo-1 (AID 1259413; call rule not given here;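 note: fzo-1 mutant C. elegans worms in liquid wells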). The note with it: C. elegans fzo-1 modulator screen, mean read-out; stronger effect = higher value.
A short description of assay [23]: EMT-state selective cytotoxicity in co-culture – imaging, PC-3E GFP, TEM4-18 mCherry, primary screen (AID 1345086;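 active = compounds killing one labelled cell type while sparing the other, by normalised counts and ratio limits, not self-fluorescent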;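 note: cells exposed to compound for 72 h before imaging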;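 for red/green cell ratio (normalised): normalised mesenchymal count divided by normalised epithelial count so high means epithelial killing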). The note with it: PC-3E GFP / TEM4-18 mCherry co-culture, imaging cell counts, at 1 µM.
In assay [24] the test system is Aerobactin synthetase IucA (Klebsiella pneumoniae hvKP1). Description: IucA enzyme inhibition, primary screen, biochemical, Spectrum library (AID 1346200; call rule not given here;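 note: 100% = wells without compound and 0% = wells lacking enzyme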). The note with it: malachite green pyrophosphate, A620, at 8 µM, stronger effect = lower value.
The nature of assay [25]: MELAS cybrid and Rieske KO viability enhancers – cell-based, MELAS cybrids, Rieske KO mouse fibroblasts, CellTiter-Glo, primary screen (AID 1508586;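 active = mean z-score across replicates of 1.96 or higher in either the MELAS or the Rieske mutant cell line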;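 note: z relative to plate mean and SD of compound and empty wells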). To be noted: low glucose.
The target in assay [26] is NAD(+) hydrolase SARM1 (Homo sapiens) (UniProt Q6SZW1). Description: blocking NAD cleavage by SARM1 SAM-TIR – cell lysate, NAD-Glo luminescence (AID 1508614;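 active = compound whose remaining NAD level is above about 45 nM, limit read from the data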;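 note: higher remaining NAD means stronger inhibition of SARM1 NADase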). To be noted: SAM-TIR HEK293T lysate NADase, at 1 µM, stronger effect = higher value.
In assay [27] the target is Mitogen-activated protein kinase 7 (Homo sapiens) (UniProt Q13164). The assay can be described thus: Gal4-ERK5 driven luciferase induction – cell-based, HTS, primary screen (AID 1508626;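 active = luciferase signal above three times the same-plate solvent-only control wells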;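 note: luciferase driven by Gal4-ERK5 fusion binding five Gal4 sites before minimal TATA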). To be noted: HeLa Gal4-ERK5 transactivation, 18 h, at 5 µM, stronger effect = higher value.
A short description of assay [28]: galactose survival enhancers in mitochondrial complex I cybrids – cell-based, galactose medium, ATP luminescence, primary screen (AID 1645843;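 active = z-score of at least 1.8 in each of two replicates, scored against plate mean and spread of sample wells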;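 note: positive z means more ATP and so rescue of galactose-driven cybrid death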). To be noted: complex I mutant cybrid cells, 72 h, stronger effect = higher value.
The subject of assay [29] is F380Y. The assay can be described thus: BK channel mutant inhibitors and activators – cell-based, U2OS BacMam, thallium flux, beta subunits, selectivity assay, profiling panel (AID 1259406).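 Note: initial slope of Thallos dye fluorescence rise after thallium is added; log ratio against the mean of 0.3% DMSO vehicle wells on the same plate.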 The note with it: U2OS BacMam BK variants, at 30 µM.
Assay [30] concerns F380Y/beta1. Described as above. To be noted: U2OS BacMam BK variants, at 30 µM.
Assay [31] concerns F380Y/beta2Delta. The assay is described as above. To be noted: U2OS BacMam BK variants, at 30 µM.
The test system of assay [32] is F380Y/beta4. The assay is described as above. The note with it: U2OS BacMam BK variants, at 30 µM.
Assay [33] concerns R275C. The description is as above. To be noted: U2OS BacMam BK variants, at 30 µM.
Assay [34] relates to R275C/beta1. The assay is described as above. To be noted: U2OS BacMam BK variants, at 30 µM.
In assay [35] the test system is R275C/beta2Delta. The description is as above. The note with it: U2OS BacMam BK variants, at 30 µM.
The test system of assay [36] is R275C/beta4. Described as above. To be noted: U2OS BacMam BK variants, at 30 µM.
Assay [37] deals with R275C/Slo1WT/beta2. Described as above. To be noted: U2OS BacMam BK variants, at 30 µM.

SMILES strings stand for the structures. “And” between values parts separate entries of the source, which are not always exact repeats. Equal entries are not always repeated. Records with an inconclusive call do not appear. The source made the active and inactive calls.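 Rule for the calls, unless noted: active = thallium flux through the channel raised or lowered by more than 3 SD from vehicle-only wells, actives on both sides; inactive = the rest.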

Chain of ATP-dependent translocase ABCB1 (Homo sapiens) (P08183 whole entry, looked up): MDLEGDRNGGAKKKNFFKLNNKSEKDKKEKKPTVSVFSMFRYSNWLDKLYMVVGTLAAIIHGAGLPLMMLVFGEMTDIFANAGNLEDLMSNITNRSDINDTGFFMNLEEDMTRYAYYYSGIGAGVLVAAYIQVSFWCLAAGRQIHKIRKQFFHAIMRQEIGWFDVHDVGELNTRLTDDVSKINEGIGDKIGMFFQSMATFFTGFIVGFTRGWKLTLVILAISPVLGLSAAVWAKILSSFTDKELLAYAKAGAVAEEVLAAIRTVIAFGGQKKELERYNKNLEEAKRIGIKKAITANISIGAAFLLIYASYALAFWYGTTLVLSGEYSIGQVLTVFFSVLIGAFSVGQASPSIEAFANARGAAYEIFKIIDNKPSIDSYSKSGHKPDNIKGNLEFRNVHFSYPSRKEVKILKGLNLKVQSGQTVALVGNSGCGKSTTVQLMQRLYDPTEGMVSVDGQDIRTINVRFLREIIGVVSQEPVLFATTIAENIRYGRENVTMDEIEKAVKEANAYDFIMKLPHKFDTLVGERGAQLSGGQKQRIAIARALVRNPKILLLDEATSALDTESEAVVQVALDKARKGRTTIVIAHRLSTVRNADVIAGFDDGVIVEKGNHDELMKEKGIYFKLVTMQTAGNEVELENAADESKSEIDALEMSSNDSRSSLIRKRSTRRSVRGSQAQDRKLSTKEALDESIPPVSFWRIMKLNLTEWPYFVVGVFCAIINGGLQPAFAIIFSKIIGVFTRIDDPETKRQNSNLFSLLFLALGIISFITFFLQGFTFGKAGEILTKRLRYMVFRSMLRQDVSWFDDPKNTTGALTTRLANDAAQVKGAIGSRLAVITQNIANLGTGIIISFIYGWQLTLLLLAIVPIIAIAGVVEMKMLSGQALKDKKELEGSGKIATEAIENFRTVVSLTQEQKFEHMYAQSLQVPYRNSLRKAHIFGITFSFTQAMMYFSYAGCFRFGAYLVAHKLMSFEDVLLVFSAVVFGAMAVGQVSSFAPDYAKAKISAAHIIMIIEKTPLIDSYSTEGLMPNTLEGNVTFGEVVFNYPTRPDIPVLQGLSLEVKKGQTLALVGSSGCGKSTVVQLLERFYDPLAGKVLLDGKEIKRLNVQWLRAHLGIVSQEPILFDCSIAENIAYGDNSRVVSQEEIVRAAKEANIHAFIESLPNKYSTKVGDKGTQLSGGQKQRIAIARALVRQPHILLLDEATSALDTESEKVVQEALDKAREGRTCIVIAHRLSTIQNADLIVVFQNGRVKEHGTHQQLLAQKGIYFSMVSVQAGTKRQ
Chain of NAD(+) hydrolase SARM1 (Homo sapiens) (Q6SZW1 whole entry, looked up, the tested form may be a part): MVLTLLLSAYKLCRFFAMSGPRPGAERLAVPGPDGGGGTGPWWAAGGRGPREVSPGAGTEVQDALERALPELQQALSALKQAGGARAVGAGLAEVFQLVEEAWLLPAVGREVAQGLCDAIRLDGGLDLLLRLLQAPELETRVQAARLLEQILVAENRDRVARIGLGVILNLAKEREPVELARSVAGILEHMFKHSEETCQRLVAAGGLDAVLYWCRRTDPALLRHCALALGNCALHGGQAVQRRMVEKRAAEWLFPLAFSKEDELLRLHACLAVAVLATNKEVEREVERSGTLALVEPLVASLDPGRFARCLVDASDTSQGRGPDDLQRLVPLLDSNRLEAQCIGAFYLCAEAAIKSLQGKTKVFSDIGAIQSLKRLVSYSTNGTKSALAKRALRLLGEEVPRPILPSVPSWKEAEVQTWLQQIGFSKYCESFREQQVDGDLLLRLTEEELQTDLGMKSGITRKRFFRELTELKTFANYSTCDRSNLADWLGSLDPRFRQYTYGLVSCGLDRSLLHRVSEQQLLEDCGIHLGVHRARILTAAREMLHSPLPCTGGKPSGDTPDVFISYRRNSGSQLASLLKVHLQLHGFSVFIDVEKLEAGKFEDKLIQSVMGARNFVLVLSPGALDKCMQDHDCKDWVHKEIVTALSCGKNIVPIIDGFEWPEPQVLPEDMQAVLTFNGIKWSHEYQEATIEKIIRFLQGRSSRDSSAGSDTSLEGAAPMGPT
Chain of 6-phosphogluconate dehydrogenase, decarboxylating (Homo sapiens) (P52209 whole entry, looked up): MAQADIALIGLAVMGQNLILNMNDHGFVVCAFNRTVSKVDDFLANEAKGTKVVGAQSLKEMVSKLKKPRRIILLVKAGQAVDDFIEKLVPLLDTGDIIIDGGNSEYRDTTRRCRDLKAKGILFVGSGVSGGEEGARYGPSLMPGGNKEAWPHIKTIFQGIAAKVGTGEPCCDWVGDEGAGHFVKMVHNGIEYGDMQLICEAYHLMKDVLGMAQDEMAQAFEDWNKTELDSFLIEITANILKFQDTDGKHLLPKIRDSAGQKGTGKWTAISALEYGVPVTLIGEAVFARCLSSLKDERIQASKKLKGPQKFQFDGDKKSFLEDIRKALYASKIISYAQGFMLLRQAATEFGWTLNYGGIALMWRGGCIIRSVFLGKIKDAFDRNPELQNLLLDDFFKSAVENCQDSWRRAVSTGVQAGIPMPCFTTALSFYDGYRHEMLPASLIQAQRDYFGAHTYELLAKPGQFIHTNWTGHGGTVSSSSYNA
Chain of Mitogen-activated protein kinase 7 (Homo sapiens) (Q13164 whole entry, looked up, the tested form may be a part): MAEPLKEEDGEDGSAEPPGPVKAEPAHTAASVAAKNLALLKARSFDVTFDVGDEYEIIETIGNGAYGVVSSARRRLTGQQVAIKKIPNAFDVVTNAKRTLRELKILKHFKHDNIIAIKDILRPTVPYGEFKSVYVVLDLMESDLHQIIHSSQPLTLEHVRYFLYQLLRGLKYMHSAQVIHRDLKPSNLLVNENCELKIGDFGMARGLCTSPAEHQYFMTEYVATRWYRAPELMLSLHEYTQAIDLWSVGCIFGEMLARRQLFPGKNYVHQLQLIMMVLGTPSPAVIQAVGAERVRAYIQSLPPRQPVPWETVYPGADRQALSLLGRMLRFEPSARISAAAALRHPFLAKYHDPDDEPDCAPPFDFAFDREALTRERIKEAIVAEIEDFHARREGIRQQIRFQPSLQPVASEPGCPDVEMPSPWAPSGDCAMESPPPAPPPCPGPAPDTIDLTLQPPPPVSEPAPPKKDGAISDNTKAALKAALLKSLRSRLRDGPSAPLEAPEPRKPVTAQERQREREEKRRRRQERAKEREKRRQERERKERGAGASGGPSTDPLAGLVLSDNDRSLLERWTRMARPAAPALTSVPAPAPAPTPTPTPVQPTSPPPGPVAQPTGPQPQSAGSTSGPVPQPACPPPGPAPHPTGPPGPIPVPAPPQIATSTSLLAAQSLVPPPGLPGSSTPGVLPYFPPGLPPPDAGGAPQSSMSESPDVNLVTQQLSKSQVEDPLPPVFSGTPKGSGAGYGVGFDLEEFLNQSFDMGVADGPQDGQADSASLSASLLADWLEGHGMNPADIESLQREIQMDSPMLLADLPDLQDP

As to `CC(C)NC(C)C`, the nuclear beta-catenin stimulation in assay [1] (at 10 µM) was 14.9% (inactive); in assay [1] (stimulation, at 2 µM) it was 5.2%. In addition, the insulin secretion stimulation in [2] is 4.3% (inactive). Also, the viability decrease in assay [3] was -0.3% (inactive). For the same compound, in assay [4], the tube area decrease was -6.3% (inactive). Moreover, the GLP1 secretion stimulation in assay [5] was -0.1% (inactive). Further, the inhibition of viability in [6] was 1.1% (inactive). Also, the results for the viability decrease (inhibition) in assay [7] and in assay [8] were 2.1% (inactive) and 0.4% (inactive), respectively.
Take `CCOC(=O)c1ncn2c1CN(C)C(=O)c1c(I)cccc1-2`: the nuclear beta-catenin stimulation was -0.1% (inactive) in assay [1] (at 10 µM) and -0.1% in assay [1] (stimulation, at 2 µM). In assay [2], the insulin secretion stimulation was 0.8% (inactive). In assay [3], the viability decrease was 3.6% (inactive). The tube area decrease in assay [4] was -12.8% (inactive). For the same compound, the GLP1 secretion stimulation in assay [5] is -0.9% (inactive). The inhibition of viability in [6] is 11.2% (inactive). For the same compound, the viability decrease (inhibition) in assay [7] was -7.6% (inactive); in [8], -11.3% (inactive).
Take `C[C@]12CCC(=O)C=C1C=C[C@@H]1[C@H]2CC[C@@]2(C)[C@@H]1CC[C@@]2(O)CCC(=O)O`: the nuclear beta-catenin stimulation in assay [1] (at 10 µM) was -1.1% (inactive); in [1] (stimulation, at 2 µM) it was 0%. In addition, the insulin secretion stimulation in assay [2] is -2.4% (inactive). In addition, the viability decrease in assay [3] was -15.4% (inactive). In addition, the tube area decrease in assay [4] was 2% (inactive). Besides, the GLP1 secretion stimulation in assay [5] was 0.9% (inactive). Moreover, the inhibition of viability in assay [6] was 3.7% (inactive). Moreover, the figures for the viability decrease (inhibition) in [7] and in assay [8] were -2% (inactive) and -7.2% (inactive), respectively.
`Clc1ccc(COC(Cn2ccnc2)c2ccc(Cl)cc2Cl)cc1` (stereo not drawn): the fluorescence slope change in [9] was 66.2% (active). The inhibition in assay [10] is 55.1%; in assay [18], 3.18% (inactive); in assay [19] it was 4.1% (inactive); in assay [21] it was -10.8% (inactive). Besides, the score in assay [11] was found to be 0.26. Also, in assay [12], the cytochrome c release ratio amounted to 0.38. The same compound yielded an inhibition of aggregation in [13] of 43.9%. The same compound yielded a glutamate uptake change in assay [14] of 16.9%. The same compound returned an aggregation suppression score in [15] of 0.0462. Besides, the survival in assay [16] was 50.1 (inactive). Also, the fluorescence ratio is 1.02 (inactive) in assay [17] and 0.94 (inactive) in [20]. Moreover, the nuclear beta-catenin stimulation in [1] (at 10 µM) is 3.6% (inactive); in [1] (stimulation, at 2 µM), 4.8%. Moreover, the insulin secretion stimulation in assay [2] was 2.8% (inactive). Besides, in assay [3], the viability decrease was 101% (active). Moreover, the tube area decrease in assay [4] was 108% (active). The GLP1 secretion stimulation in assay [5] is 23.9% (active). The inhibition of viability in [6] was 102% (active). In addition, the viability decrease (inhibition) in [7] is 123% (active); in assay [8] it was 103% (active). For the same compound, in [22], the mean signal was 173 (inactive). The red/green cell ratio (normalised) in assay [23] (actives lie on both sides) is 1.13 (inactive). The results for the normalised cell number in assay [23] (measured here: epithelial PC-3E GFP cell survival) and in assay [23] (measured here: mesenchymal TEM4-18 mCherry cell survival) were 0.92 and 1.04, respectively. Further, in [24], the activity remaining was 123% (inactive). The z-score in [25] (MELAS cybrid survival, CellTiter-Glo 48 h, stronger effect = higher value) was -0.276 (inactive) and 1.78 (inactive); in [25] (Rieske KO mouse fibroblast survival, CellTiter-Glo 72 h) it was 0.45 and 0.962; in [28], -1.53 (inactive). Further, the remaining NAD in [26] is 10 nM (inactive). Also, the luciferase signal in assay [27] is 60 AU (inactive). Besides, the log fold change Tl+ flux is -0.0888 (inactive) in [29]; -0.0732 (inactive) in assay [30]; -0.182 (active) in assay [31]; -0.321 (active) in assay [32]; -0.00134 (inactive) in assay [33]; 0.0779 (inactive) in [34]. Moreover, the log fold change Tl+ flux is 0.0329 (inactive) in assay [35], 0.279 (active) in assay [36] and -0.0527 (inactive) in [37].
